# The supplement of paper PMC11417369
# Over roughly 25,000 sequences, “ln(normalized median fluorescence intensity)” has its median near 9.3; the highest 2% begin near 10. The list comes from a sample in which the highest values are over-represented; it also holds similar and randomly drawn sequences.
# Test system: PF3D7_0420300 AP2 domain 1 (GST-tagged)
# Test: gcPBM binding intensity (ln(normalized median fluorescence intensity)); higher = stronger DNA binding
# Procedure, shortened: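 Probes on an Agilent 4 × 180k array were primer-extended, double-stranded and 36 bp long, taken from intergenic genomic regions, with negative controls added. GST-tagged P. falciparum DNA-binding domains from E. coli, about 25 μg on average, were applied to the array for 1 h in 1× PBS containing 1% milk, 0.2 mg/ml BSA, 0.5% salmon testes DNA and 0.03% Triton X-100. Binding intensity, obtained after Alexa488 anti-GST antibody detection and a 488 nm scan, is the highest Masliner-normalised natural-log median intensity across replicate spots of either probe orientation.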
row,Sequence,gcPBM binding intensity (ln)
1,AAAAAAAAAAAAAACACACACACAATAGTATATAAA [CACACA_site957],9.94
2,ATATTATAATTAAAACGTACGTATTTATGAATTCAT [XGTACX_site1047],9.16
3,ATATTTACTCACGTCTTGCACTGAGCAAGCATTATA,9.02
4,TTTTTATAACAGCTTAGTACATATAAGAATTCTTGC [XGTACX_site5890],8.9
5,CCCATGTAATATTAAACACACACTCATATAACACAA [CACACA_site7906],9.71
6,AACAAACACGGACACACACACACACTAGAATGATTA [CACACA_site5364],10.2
7,CAGATAGACTTATATGCATGCATTCACATACCAACA [TGCATGCA_site163],9.27
8,TAATAATAGTAAATATGTACATATATATATATATAG [XGTACX_site4602],9.26
9,AATAAAAACAAACAAAAAAACAAATAAATAAATAAA [CACACA_negctrl_site483],9.65
10,TATACATACACATACACACATACACCCATACACATA [CACACA_site1746],9.93
11,ATATAAGTATATCTATGTACATACAATATAAATGTA [XGTACX_site2153],9.09
12,ATTATATAATTGTCTTCACACACACCGATATATATA [CACACA_site8883],9.93
13,TATACATATATATACACACACACATATATATATATA [CACACA_site1299],9.95
14,AAAAATTATAGAAAAGTGCAATACATGTTACACCAT,9.28
15,ATAATATAACACAAATGTACAAAAAATAAATAAATA [XGTACX_site385],9.51
16,ATAAAATACAGATAAACACACATATAAACACCCATA [CACACA_site5381],9.92
17,TATATTTTATATATGGTGCAACTTTTATTTAAATAA,8.77
18,AAAAAAAAATTGTGTACACATAATTATATCATATGT [CACACA_site4500],9.3
19,AAAAAAAAAAGACACACACACAATAGTATATAAATC [CACACA_site6579],10.2
20,AAAAACGATTAATGTGTACACACATAGTTATAAACA [CACACA_site8659],9.74
21,ATTTTTATTTTATATACACACAATAATAATATAATA [CACACA_site4015],9.39
22,TGTATTAATATGGTAATACACACTAATATACTTTTG [CACACA_site1610],9.38
23,GTACCTATTTCATACACACACACACCCAAACAAACA [CACACA_site976],10.3

row,Sequence,gcPBM binding intensity (ln)
1,AGGCTCATTTTTTTTAGTACATCAAAAAAAAAAAAA [TGCATGCA_negctrl_site591],8.7
2,ATAAATAAGATACGTACACACATATACAAAATATAC [CACACA_site3661],9.95
3,AGCTATTAATTTATTACATGCAAGATTAAAAGACTA [TGCATGCA_site281],8.99
4,GCATATGTTCAGCGTTGTACATAAAAAAAAACATAT [XGTACX_site5974],9.07
5,TTAATTATATTATGCACACACAATTGGAAAAAAAAT [CACACA_site1958],9.64
6,AGTATACATATATATACACACACATATATATATATA [CACACA_site7883],9.61
7,ATATATATATATATATATATAATAAAAGATCATTTA [XGTACX_negctrl_site371],9.09
8,CATACATACAAACACACACACATATATATACATACA [CACACA_site852],10.2
9,AATAGTAAAAGATATACACACACCAAAAAATATAAT [CACACA_site5293],9.99
10,CAAAAAATTCAACACACACACACACCGATAAATAAA [CACACA_site8330],10.2
11,TCATTTCACGGACACACACACACAATATATTTCCTT [CACACA_site6023],10.2
12,TAAAATAAAACAAACACACACACACCGACACAAAAA [CACACA_site5993],10.2
13,AAAAAAAACAGACACACACACACATATACATACATA [CACACA_site2665],10.2
14,AGTATAAATAAATCATAAACATATATATATATATAT [GTGCAC_negctrl_site356],9.2
15,TACATATATAAAAAAACACACACATATATATATATA [CACACA_site8315],9.54
16,CATATAAATATATATACACACACACCGTAATACATA [CACACA_site9158],10.2
17,TAAGAAATAAATAGTACACACATAGACACACGCACA [CACACA_site6821],9.92
18,AATAAACATAAATACACACACAAAAAAAAAAACATA [CACACA_site4396],10.3
19,AAAACACTTATGGATTGTACAATAAAAATTATATTA [XGTACX_site7042],9.26
20,CACAGACACGGACACACACACACACCGATATATATA [CACACA_site4353],10.3
21,ATATATGGGGCGCAGGAAAAGAGTTTTGGAAATAAA [CACACA_negctrl_site1265],9.2
22,TGACATAATGTGTGTAGTACATATATCGTTATTTGA [XGTACX_site5152],9.46
23,AAAAAAAAAAGAAACACACACATATATATATAGAAT [CACACA_site1777],10.1

row,Sequence,gcPBM binding intensity (ln)
1,ATATATCATAATAGAGGTACACATATTATATATATA [XGTACX_site782],9.29
2,ATAAAATGAACAAACACACACACATATATTTATATA [CACACA_site7181],10.1
3,AACTTGTATTTATACACACACACACTAGCTTTTTTT [CACACA_site5132],10.2
4,TGATGATATAAAAACACACACATATAATATAATACT [CACACA_site1208],10
5,ACATCAAGCGGACACACACACACACCGACAGACACA [CACACA_site4361],10.2
6,TATTAATATATAGTAGTGCAATAAAGATATACTGAA,9.39
7,TAAATAAAAAAACACACACACATATATATATATATA [CACACA_site2269],9.94
8,TAATTATGCAGACACACACACACACGCAACTAAAAA [CACACA_site7253],10.1
9,AACTTGTATATATACACACACACACTATCTTTTTTT [CACACA_site8601],10.2
10,AAATAAAACAGACACACACACACATACACAAAAAAA [CACACA_site7753],10.2
11,AACATTATAAGACACACACACACATATATAAATATA [CACACA_site6622],10.3
12,TGTGTAAGATCTTGGATGATGATAAGAATCTACTAG [CACACA_negctrl_site1167],9.11
13,ACATTTATATATAATTGTACCCTACATTCTCTTTTT [XGTACX_site189],9.5
14,CATACATACAAACACACACACACACCGATATATATA [CACACA_site8952],10.3
15,TATATATTAAACTTTGCACACATAATTTAACTACAA [CACACA_site3440],9.4
16,TATTATCTCTTATGAACACACATTTTTATTTTCAAA [CACACA_site3353],9.31
17,AAACCGTGGGAGCACACACACACACCCACCCATATA [CACACA_site332],10.2
18,TATAAATATATATACACACACACATTAATACATATA [CACACA_site3488],10.2
19,TTTTTATTTTTTTACAGTACATAAAATAAATAAATA [XGTACX_site6596],8.84
20,AATAAATAAATATATACACACATATATATATAATAT [CACACA_site921],9.6
21,AATAAAAAGTAATAATAACGTATAATTTATTATACT [TGCATGCA_negctrl_site414],9.14
22,TTTTCAAAATAATATTATATCAAATGCTAAAAAGAA [TGCATGCA_negctrl_site588],8.96
23,AAACTTGTAAGAAACACACACACACCCATATATATA [CACACA_site797],10.1

row,Sequence,gcPBM binding intensity (ln)
1,AAAAAAAAAAGACACACACACACACGCATATACATA [CACACA_site7289],10.2
2,AATATAATATAATGCACACATAAACAAAAAAAAAAT [CACACA_site1304],9.89
3,CATATACATACACATACACACATACACCCATACACA [CACACA_site8514],9.77
4,TATATACACGCACATACACACAAATAAAAAAACACC [CACACA_site7578],9.93
5,TAAAGGCAAACAAACACACACACATATATACATATA [CACACA_site2123],10.2
6,AAAAAAAAAAAACACACACACACACTAATATATAAA [CACACA_site8302],10.2
7,TATAAAAATAAGCACACACACAAATATATATTTATT [CACACA_site922],10.1
8,GATAATTACGGACACACACACACACGCACAACTAAA [CACACA_site7254],10.3
9,TTTAATTTTTATATAACACACATATTGTAATTATGT [CACACA_site4566],9.38
10,TATTTGGGTATTTTTACACACATTAAAATATATATA [CACACA_site5800],9.33
11,TTATTTTTTAAAAGTAGTACAAATTTTTATAGAAAA [XGTACX_site7407],8.46
12,AAAAAAATAAATAAGACACACACAAAAAAAAAAAAA [CACACA_site8404],9.97
13,CGTATATATATATACACACACATATATATATGTAAA [CACACA_site195],9.69
14,TAATTAACAAACTATAGTACACAAAATACTTCATAT [XGTACX_site6375],9.44
15,CAAAAAAACAAACACACACACACACCGATATATATA [CACACA_site9218],10.2
16,TTTTCATTAAGATACTTATAATAGTTTATTAGTAAA [CACACA_negctrl_site586],8.77
17,CATATATACGCATACACACACACACCCACACCCACA [CACACA_site1725],10.2
18,TATACAATATATATAACACACATATTTATATAAAAT [CACACA_site5061],9.57
19,CATTATGATTAAATATGTACATATTATTATATAAAT [XGTACX_site2477],9.08
20,TATGTTAAAAAAAAAAAAAAGAAAAAAATAAAAGGA [CACACA_negctrl_site119],9.44
21,TCTTAAAAAATAGGGACACGTAAATATAATATATAA [CACACA_negctrl_site554],9.4
